CYP2C9 inh: blocks human cytochrome P450 2C9; P11712; 20% of 96,000 active; inhibition, % at 5 µM; CYP2C9 Supersomes, luciferin-H conversion, luminescence;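 active = blocking of liver enzyme CYP2C9 beyond about 50% at 5 µM, limit read from the data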
sEH inh: blocks human soluble epoxide hydrolase activity; P34913; recombinant human sEH enzymatic activity assay; inhibition, % at 2 µM; 0.34% of 91,000 active; AID 707; in the data active = inhibition above about 80%
Target sequence (P34913 whole entry, looked up): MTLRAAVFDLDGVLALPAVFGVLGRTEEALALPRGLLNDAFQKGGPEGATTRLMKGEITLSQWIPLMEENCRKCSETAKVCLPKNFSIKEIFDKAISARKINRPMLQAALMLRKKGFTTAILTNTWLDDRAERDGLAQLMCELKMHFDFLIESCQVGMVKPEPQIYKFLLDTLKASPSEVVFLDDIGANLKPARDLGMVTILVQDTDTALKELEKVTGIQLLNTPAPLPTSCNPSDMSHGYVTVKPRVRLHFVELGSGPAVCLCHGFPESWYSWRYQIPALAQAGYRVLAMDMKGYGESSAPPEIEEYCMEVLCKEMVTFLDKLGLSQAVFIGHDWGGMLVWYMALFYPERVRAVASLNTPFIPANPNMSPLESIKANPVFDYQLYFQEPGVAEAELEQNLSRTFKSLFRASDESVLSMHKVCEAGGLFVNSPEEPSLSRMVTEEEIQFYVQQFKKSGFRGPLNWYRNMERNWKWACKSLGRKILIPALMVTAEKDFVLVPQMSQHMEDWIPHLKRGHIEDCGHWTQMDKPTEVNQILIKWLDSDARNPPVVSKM
CYP2C9 act: increases human cytochrome P450 2C9 activity. P11712. recombinant CYP2C9, luciferin-H conversion, luminescence; stronger effect = higher value; factor 1 = untreated enzyme, 0 = blocked. activation factor at 5 µM. 1.4% of 96,000 active;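 active = activation factor of 2 or more for CYP2C9 at a 5 µM dose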;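 also: 0 = sulfaphenazole-blocked wells and 1 = vehicle-only wells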
CYP2C19 inh: inhibitors of human CYP2C19; P33261; CYP2C19 Supersomes, luciferin-H EGE luminescence, 30 min; inhibition, % at 5 µM; 21% of 96,000 active; AID 778;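 active = CYP2C19 inhibition above a set limit at 5 µM in the primary screen, cut at about 50% in these data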;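 also: plate controls were negative control wells for no effect and 2.5 mM tranylcypromine positive control for full effect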
CYP2C19 act: cytochrome P450 2C19 (human) activation; recombinant CYP2C19, luciferin-H EGE luminescence; stronger effect = higher value; 0 = fully inhibited enzyme, 1 = untreated enzyme; activation factor at 5 µM; 96,000 tested, under 10 active; AID 1025;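 active = activation factor of at least 2 at 5 µM in the primary screen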;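 also: 0 = wells with 2.5 mM tranylcypromine and 1 = vehicle-only wells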
sEH act: activators of human soluble epoxide hydrolase; P34913; purified human sEH enzymatic activity, activator screen; activation, % at 2 µM; 0.04% of 91,000 active; AID 717; in the data active = activation above about 37%
Starred values were filed as active, the others as inactive. Compounds with a hit are over-represented: about 27% of the library has one in this group of screens.

For C=C(C)Cn1c(SCC(=O)O)nc2c1c(=O)[nH]c(=O)n2C the results were CYP2C9 inh -5.9, sEH inh 3.0, CYP2C9 act 1.1, CYP2C19 inh -10.4, CYP2C19 act 1.1 and sEH act -4.2.
For COc1cc(S(=O)(=O)N(C)C)ccc1Br the results were CYP2C9 inh -205.7, sEH inh 8.8, CYP2C9 act 3.1*, CYP2C19 inh 20.8, CYP2C19 act 0.8 and sEH act -10.6.
`O=S(=O)(c1ccc(Oc2ccc(-c3nnco3)cc2)nc1)N1CCC(Cc2ccccc2)CC1` gave CYP2C9 inh 58.2*, sEH inh 0.9, CYP2C9 act 0.4, CYP2C19 inh 14.6, CYP2C19 act 0.9 and sEH act -1.5.
Screening O/N=C/c1ccc(OCC(O)COc2ccc(/C=N/O)cc2)cc1 returned CYP2C9 inh 17.8, sEH inh -0.6, CYP2C9 act 0.8, CYP2C19 inh 24.9, CYP2C19 act 0.8 and sEH act 2.0.
`COC(=O)CC/C(C)=N\Nc1ccc([N+](=O)[O-])cc1[N+](=O)[O-]` gave CYP2C9 inh 10.5, sEH inh 5.0, CYP2C9 act 0.9, CYP2C19 inh 8.3, CYP2C19 act 0.9 and sEH act -4.3.
`COc1ccc(-n2nnnc2SCC(N)=O)cc1` gave CYP2C9 inh -14.8, sEH inh -2.4, CYP2C9 act 1.1, CYP2C19 inh -11.1, CYP2C19 act 1.1 and sEH act 5.8.
`CC(C)CN(CC(C)C)C1=N/C(=C\c2ccco2)C(=O)N1c1ccccc1` gave CYP2C9 inh 1.8, sEH inh -10.5, CYP2C9 act 1, CYP2C19 inh 9.2, CYP2C19 act 0.9 and sEH act 10.4.
O=S(=O)(Nc1cccc2cccnc12)c1ccc(S(=O)(=O)N2CCCC2)cc1 was read as CYP2C9 inh 30.2, sEH inh 2.8, CYP2C9 act 0.7, CYP2C19 inh 45.4, CYP2C19 act 0.5 and sEH act -2.1.
Cc1nn(-c2ccccc2)c2c1C(c1ccccc1)C(C#N)=C(N)O2 (configuration not stated) was read as CYP2C9 inh 86.7*, sEH inh 7.9, CYP2C9 act 0.1, CYP2C19 inh 90.1*, CYP2C19 act 0.1 and sEH act -7.5.
`CC(=O)OCC1OC(Sc2cccc3cccnc23)C(OC(C)=O)C(OC(C)=O)C1OC(C)=O` (configuration not stated) gave CYP2C9 inh 4.7, sEH inh -7.9, CYP2C9 act 1, CYP2C19 inh -0.9, CYP2C19 act 1 and sEH act 9.2.
COc1ccc(C)cc1-n1c(N)c(C#N)c(C#N)c1-c1ccc(OC)c(OC)c1OC was read as CYP2C9 inh 50.5*, CYP2C9 act 0.5, CYP2C19 inh 25.9 and CYP2C19 act 0.7.
`CCOC(=O)CCn1c2nc(C)cc(C)c2c(=O)n1-c1ccccc1` gave CYP2C9 inh 7.4, sEH inh -2.6, CYP2C9 act 0.9, CYP2C19 inh 56.1*, CYP2C19 act 0.4 and sEH act 3.2.
For CCOc1c(CNCCN2CCOCC2)cccc1OC the results were CYP2C9 inh -7.4, sEH inh -8.8, CYP2C9 act 1.1, CYP2C19 inh 21.3, CYP2C19 act 0.8 and sEH act 5.9.
O=C(CCCOc1ccccc1)Nc1cccnc1 was read as sEH inh 1.8 and sEH act -1.8.
Screening Cc1ccc(CSc2nnc(-c3ccncc3)n2CC2CCCO2)cc1 (configuration not stated) returned CYP2C9 inh 25.3, sEH inh -13.1, CYP2C9 act 0.7, CYP2C19 inh 59.7*, CYP2C19 act 0.4 and sEH act 13.7.
O=C(NCC(c1cccnc1)N1CCN(c2ccc(F)cc2)CC1)c1ccc2c(c1)OCO2 (configuration not stated) was read as CYP2C9 inh 80.5*, sEH inh 3.5, CYP2C9 act 0.2, CYP2C19 inh 63.6*, CYP2C19 act 0.4 and sEH act -3.7.
Screening CC1(C)OC(=O)C(=CNC(Cc2c[nH]c3ccccc23)C(=O)O)C(=O)O1 (configuration not stated) returned CYP2C9 inh 13.3, sEH inh 8.0, CYP2C9 act 0.9, CYP2C19 inh 9.4, CYP2C19 act 0.9 and sEH act -7.6.
Screening Clc1ccccc1-c1nn2c(-c3ccncc3)nnc2s1 returned CYP2C9 inh 74.4*, sEH inh -1.7, CYP2C9 act 0.3, CYP2C19 inh 78.5*, CYP2C19 act 0.2 and sEH act 1.8.
O=C1CC(C2CCCO2)C(=O)N1c1cccc(Cl)c1 (configuration not stated) was read as CYP2C9 inh -17.0, sEH inh 3.3, CYP2C9 act 1.2, CYP2C19 inh -2.6, CYP2C19 act 1 and sEH act -2.7.
For CCOC(=O)c1c(C)nc2sc3c(=O)n(-c4ccc(C(C)=O)cc4)nnc3c2c1-c1ccc(OC)cc1 the results were CYP2C9 inh 48.5, sEH inh -7.2, CYP2C9 act 0.5, CYP2C19 inh 59.1*, CYP2C19 act 0.4 and sEH act 5.9.
`CCOc1ccc(-c2nc(C#N)c(N3CCCCCC3)o2)cc1` gave CYP2C9 inh 76.1*, sEH inh -8.6, CYP2C9 act 0.2, CYP2C19 inh -5.8, CYP2C19 act 1.1 and sEH act 8.6.
NC(=O)C1(N2CCCCC2)CCN(S(=O)(=O)c2cc(Cl)ccc2Cl)CC1 was read as CYP2C9 inh -173.2, sEH inh -8.3, CYP2C9 act 2.7*, CYP2C19 inh 90.0*, CYP2C19 act 0.1 and sEH act 7.0.
For O=S(=O)(c1ccc(N2CCCC2)cc1)C(F)(F)F the results were CYP2C9 inh -12.2, sEH inh 0.1, CYP2C9 act 1.1, CYP2C19 inh 2.7, CYP2C19 act 1 and sEH act -0.5.
O=C(CCN(CCO)Cc1ccccc1)Nc1ccc(Br)cc1 was read as CYP2C9 inh 63.4*, sEH inh 3.0, CYP2C9 act 0.4, CYP2C19 inh 69.4*, CYP2C19 act 0.3 and sEH act -1.5.
For CCc1ccc(S(=O)(=O)NCCc2cn3ccsc3n2)s1 the results were CYP2C9 inh 48.3, sEH inh 4.2, CYP2C9 act 0.5, CYP2C19 inh 68.5*, CYP2C19 act 0.3 and sEH act -5.0.
`Cc1ccc(S(=O)(=O)N2CCc3ccccc3C2CN2C(=O)c3ccccc3C2=O)cc1` (configuration not stated) gave CYP2C9 inh 47.2, sEH inh -8.7, CYP2C9 act 0.5, CYP2C19 inh 71.3*, CYP2C19 act 0.3 and sEH act 11.7.
For COc1ccc(C2=Nn3c(nnc3-c3ccncc3)SC2)cc1 the results were CYP2C9 inh 56.4*, sEH inh -5.3, CYP2C9 act 0.4, CYP2C19 inh 33.5, CYP2C19 act 0.7 and sEH act 4.1.
Screening Clc1ccccc1-c1nnc2sc(C3COc4ccccc4O3)nn12 (configuration not stated) returned CYP2C9 inh 87.2*, sEH inh -5.6, CYP2C9 act 0.1, CYP2C19 inh 86.1*, CYP2C19 act 0.1 and sEH act 8.3.
Screening CCCn1c(SCC(=O)NCc2ccccc2)nnc1-c1ccncc1 returned CYP2C9 inh 2.4, sEH inh -1.2, CYP2C9 act 1, CYP2C19 inh 15.5, CYP2C19 act 0.8 and sEH act 1.5.

Screening data (PubChem BioAssay)
